In test [1] the target is Aldehyde dehydrogenase, mitochondrial (Homo sapiens) (UniProt P05091). Briefly: qHTS for Inhibitors of the Aldehyde Dehydrogenase Family (ALDH2) Primary screen (AID 2061308). Further: nearly all actives have a fitted effect of over 55% in size. Further: potency means the concentration at half of the fitted maximal effect.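 On activity change, negative = inhibition: plate controls were vehicle for no effect and reference inhibitor for full effect.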
Test [2] has as its target Retinaldehyde dehydrogenase 3 (Homo sapiens) (UniProt P47895). Description: qHTS for Inhibitors of the Aldehyde Dehydrogenase Family (ALDH1A3) Confirmatory screens (AID 2061311). Further: nearly all actives have a fitted effect of over 60% in size. Further: potency means the concentration at half of the fitted maximal effect. On activity change, negative = inhibition: on the % scale 0 is the no-effect control and ±100 the full control effect.
In test [3] the target is Retinal dehydrogenase 2 (Homo sapiens) (UniProt O94788). Description: qHTS for Inhibitors of the Aldehyde Dehydrogenase Family (ALDH1A2) Confirmation screens (AID 2061314). Further: potency means the concentration at half of the fitted maximal effect; nearly all actives have a fitted effect of over 65% in size.
The target of test [4] is Retinaldehyde dehydrogenase 3 (Homo sapiens) (UniProt P47895). Description: qHTS for Inhibitors of the Aldehyde Dehydrogenase Family (ALDH1A3) Primary screen (AID 2061315).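 Further: plate controls were DMSO vehicle for no effect and reference inhibitor for full effect.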
The target of test [5] is Aldehyde dehydrogenase 1A1 (Homo sapiens) (UniProt P00352). Description: qHTS for Inhibitors of the Aldehyde Dehydrogenase Family (ALDH1A1) Confirmatory screens (AID 2061316). Further: nearly all actives have a fitted effect of over 65% in size. Further: potency means the concentration at half of the fitted maximal effect. On activity change, negative = inhibition: on the % scale 0 is the no-effect control and ±100 the full control effect.
For test [6], the target named is Retinaldehyde dehydrogenase 3 (Homo sapiens) (UniProt P47895). Briefly: qHTS for Inhibitors of the Aldehyde Dehydrogenase Family (ALDH1A3) Validation screen (AID 2061312). Further: nearly all actives have a fitted effect of over 45% in size. Further: potency means the concentration at half of the fitted maximal effect. On activity change, negative = inhibition: on the % scale 0 is the no-effect control and ±100 the full control effect.
Test [7] can be described thus: BET inhibitor-based combinations targeting novel dependencies in MECOM-rearranged (r) AML: SET-2 cell line (AID 2202231).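 Further: plate controls were DMSO treated cells for no effect and wells without cells for full effect; nearly all actives have a fitted effect of over 35% in size.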 The following applies: SET-2 AML cells viability, CellTiter-Glo luminescence, 48 h; viability: stronger effect = lower value, series mostly up to about 46 µM. The essentials: (§1)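 Readout: CellTiter-Glo luminescence. Exposure: 48 h, 11 concentrations, 500 cells/well. Metric: AUC and within-line Z-AUC after DMSO/empty-well normalization.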

A short description of test [8]: BET inhibitor-based combinations targeting novel dependencies in MECOM-rearranged (r) AML: OCI-AML3 cell line (AID 2202232).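 Further: series mostly up to about 46 µM; plate controls were DMSO vehicle wells for no effect and wells without cells for full effect; nearly all actives have a fitted effect of over 35% in size.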 The following applies: Potency: OCI-AML3 viability. The essentials:
as §1

The nature of test [9]: BET inhibitor-based combinations targeting novel dependencies in MECOM-rearranged (r) AML: MV-4-11 cell line (AID 2202233).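 Further: plate controls were DMSO for no effect and blank wells for full effect; nearly all actives have a fitted effect of over 45% in size.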 The essentials:
(§2)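 Seeding density was 500 cells/well, and drug exposure lasted 48 hr under standard culture conditions. Read-out used CellTiter-Glo reagent with a 15 min room-temperature incubation before luminescence measurement; AUC and Z-AUC summarize the normalized responses.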

Test [10] in a line: BET inhibitor-based combinations targeting novel dependencies in MECOM-rearranged (r) AML: HNT-34 cell line (AID 2202234).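 Further: plate controls were vehicle wells for no effect and cell-free wells for full effect; nearly all actives have a fitted effect of over 35% in size.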 The essentials:
as §2

The nature of test [11]: BET inhibitor-based combinations targeting novel dependencies in MECOM-rearranged (r) AML: UCSD-AML1 cell line (AID 2202235).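 Further: series mostly up to about 46 µM; plate controls were DMSO vehicle wells for no effect and blank wells for full effect; nearly all actives have a fitted effect of over 40% in size.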 Put shortly: as §2
A short description of test [12]: BET inhibitor-based combinations targeting novel dependencies in MECOM-rearranged (r) AML: AML-191 cell line (AID 2202236;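 further: plate controls were vehicle wells for no effect and wells without cells for full effect; nearly all actives have a fitted effect of over 35% in size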). Put shortly: as §1
Test [13] can be described thus: BET inhibitor-based combinations targeting novel dependencies in MECOM-rearranged (r) AML: AML-194 cell line (AID 2202237;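 further: plate controls were vehicle wells for no effect and wells without cells for full effect; nearly all actives have a fitted effect of over 40% in size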). Put shortly:
as §1

Records with an inconclusive call do not appear. Unmarked numbers belong to inactive results. Activity calls are given as the source filed them. The call rests on the fitted dose curve; in most records, active means well fitted curve in the direction sought with a large enough effect; inconclusive means small, poorly fitted or top-dose-only effect, or another doubt; inactive means no such curve, though single readings can be large; an effect the other way counts as inactive or inconclusive.

As for `COc1ccc(-c2ccc(=O)n(CC(=O)NCCc3ccccc3)n2)cc1`, the Potency entry in test [1], in [4] and in test [5] was “inactive” each time. The Potency in [2] is 1.58 µM (active); in test [3], 15.8 µM (active).
For the compound `CC(=O)N1c2ccc(-c3ccc(C(=O)O)cc3)cc2C(Nc2ccc(Cl)cc2)CC1C` (centres undefined), the Potency result in test [1], in test [6] and in test [4] was “inactive” each time.
Consider `CNC1CN(c2ccc3c(=O)c(C(=O)O)cn(-c4nccs4)c3n2)CC1OC` (centres undefined), for which the activity change, negative = inhibition in test [1] is 2.97% [at 11.2 µM]; in [6], -0.123% [at 20.1 µM]; in test [4] it was -3.75% [at 11.2 µM].
Regarding `O=C(NCCCN1CCNCC1)c1cccc(-c2cc(O)c3ncccc3c2)c1`, the Potency entry in [1], in test [4] and in test [5] was “inactive” throughout. Also, the Potency in test [2] is 10.1 µM (active).
Regarding `Cc1ccc(C(=O)N(CCCN)C(c2oc3cc(Cl)ccc3c(=O)c2Cc2ccccc2)C(C)C)cc1` (centres undefined), the Potency entry in [1], in [6] and in test [4] was “inactive” each time.
Turning to `Cc1cnc(-c2ccccc2N(C)C)nc1NCc1ccc(-c2cccnc2)cc1`, the Potency entry in test [1] and in [4] was “inactive” throughout. Further, the values for the Potency in test [2] and in test [5] were 3.55 µM (active) and 14.2 µM (active), respectively.
In the case of `Cc1noc(C)c1S(=O)(=O)Nc1cnccc1C(=O)Nc1nc(-c2ccccc2)cs1`, the Potency result in [1], in [2] and in test [4] was “inactive” throughout.
With `O=C(Nc1ncc(SCCN2CCCC2)s1)C1(c2ccc(S(=O)(=O)C3CC3)cc2)CC1C1CCCCC1` (centres undefined), the Potency entry in test [1], in test [6] and in test [4] was “inactive” throughout.
As for `N#Cc1ccc2[nH]c(O)c(-c3ccc(CN4CCOCC4)cn3)c2c1`, the Potency result in [1] was “inactive”. Moreover, in [6], the Potency was 10 µM (active).
Consider `COc1cc(C(=O)O)ccc1NC(=O)C1NC(CC(C)(C)C)C(C#N)(c2ccc(Cl)cc2F)C1c1cccc(Cl)c1F` (centres undefined), for which the Potency entry in test [1], in [6] and in test [4] was “inactive” throughout.
`Cc1cc(C)cc(-c2cnc3cc(Cl)c(-c4cccc(O)c4)cc3c2OCCCN)c1`: the Potency result in [1], in [6] and in test [4] was “inactive” in each case.
With `N#Cc1ccc(COc2ccc(-c3cccc4nc(NC(=O)C5CC5)nn34)cc2)cn1`, the Potency result in test [1], in [6] and in test [4] was “inactive” each time.
Consider `C[C@H]1[C@H](C)C[C@@H](C(=O)O)C2CC[C@]3(C)C(=CC[C@@H]4[C@@]5(C)CC[C@H](O)C(C)(C)[C@@H]5CC[C@]43C)[C@@H]21` (some centres undefined), for which the Potency entry in test [1], in test [6] and in test [4] was “inactive” in each case.
With `CC(=O)NC(c1cccs1)c1cc(Br)c2cccnc2c1O` (centres undefined), the Potency entry in [1] and in [4] was “inactive” each time. Also, in test [2], the Potency is 10.1 µM (active).
In the case of `C=CS(=O)(=O)NC1CCN(C(=O)CNc2cc(I)c(Cl)cc2OC)CC1`, the Potency entry in test [1], in test [6] and in test [4] was “inactive” each time.
Consider `COc1cc(/C=C/C(=O)N2CCN(CC(=O)N3CCCC3)CC2)cc(OC)c1OC`, for which the Potency result in [1], in test [6] and in test [4] was “inactive” throughout.
Consider `Cc1ccc(CNc2cccc(N3CCCCC3)c2)cc1`, for which the Potency result in test [1] and in test [4] was “inactive” each time. Moreover, the Potency in [2] is 22.5 µM (active).
As to `COCCOc1cnc2ccn([C@H](C)c3nnc4c(F)cc(-c5cnn(C)c5)cn34)c(=O)c2c1`, the Potency result in [1], in [4], in [8], in test [9], in [10] and in [11] was “inactive” each time. Further, the Potency entry in [12] and in test [13] was “inactive” throughout. Further, the Potency was 12.7 µM (active) in [2] and 25.2 µM (active) in test [5]. Besides, in test [7], the viability is 70.9%.
On to `Cc1cc(C)nc(NC(=S)N2CCN(c3ccc4nonc4c3)CC2)c1`, for which the Potency result in test [1] and in [4] was “inactive” each time. Besides, the figures for the Potency in test [2] and in test [5] were 15.9 µM (active) and 11.3 µM (active), respectively.
In the case of `COc1cc(N(C)CCN(C)C)c(N)cc1Nc1nccc(-c2cn(C)c3ccccc23)n1`, the Potency entry in test [1], in test [6] and in test [4] was “inactive” in each case.
`NC(=O)C1CCN(c2nc(-c3ccccc3-c3ccccc3)cs2)CC1`: the Potency result in test [1] is “inactive”. Also, the Potency was 2.83 µM (active) in test [2] and 3.18 µM (active) in [5].
As for `Cc1cc(C)nc(NC(=S)N2CCN(c3cccc4[nH]ccc34)CC2)c1`, the Potency entry in test [1] and in test [4] was “inactive” throughout. Besides, the Potency in test [2] was 7.12 µM (active); in test [5], 8.96 µM (active).
Turning to `C[C@]12CC[C@@H]3c4ccc(O)c(O)c4CC[C@H]3[C@@H]1CCC2=O`, the Potency was 15.8 µM (active) in test [1], 15.9 µM (active) in test [2] and 1.59 µM (active) in test [5].
For `COc1ccc(C2NC(=O)c3ccccc3N2)cc1COc1ccc(NC(C)=O)cc1` (centres undefined), the Potency entry in test [1], in [2] and in test [4] was “inactive” each time.
With `CC(C)n1cnc2c(Nc3cccc(Cl)c3)nc(NCCO)nc21`, the Potency entry in test [1], in test [6] and in test [4] was “inactive” each time.
Consider `CC[C@H]1OC(=O)[C@H](C)[C@@H](O[C@H]2C[C@@](C)(OC)[C@@H](O)[C@H](C)O2)[C@H](C)[C@@H](O[C@@H]2O[C@H](C)C[C@H](N(C)C)[C@H]2O)[C@](C)(O)C[C@@H](C)C(=O)[C@H](C)[C@H]2OC(=O)O[C@@]21C`, for which the Potency result in [1], in test [6] and in test [4] was “inactive” each time.
In the case of `COc1cc2c(cc1-c1c(C)noc1C)ncc1[nH]c(=O)n(C(C)c3ccccn3)c12` (centres undefined), the Potency entry in test [1], in test [6] and in [4] was “inactive” each time.
As to `Cc1ccc(NC(=O)CN2C(=O)N/C(=C\c3ccco3)C2=O)cc1`, the Potency result in test [1] and in test [4] was “inactive” in each case. Also, in test [2], the Potency is 4.49 µM (active).
On to `O=C(CCCCCCC(=O)Nc1ccc(C2OC(CSc3nc(-c4ccccc4)c(-c4ccccc4)o3)CC(c3ccc(CO)cc3)O2)cc1)NO` (centres undefined), for which the Potency result in test [1] was “inactive”. Moreover, in test [6], the Potency was 10 µM (active).

For the origin of these results see PubChem BioAssay (NCATS).
